# Results from PubChem BioAssay (NCATS).
# Results filed as inconclusive are left out. A call without a number means that no potency is given here. Calls of active or inactive are those of the source. Unless noted, calls follow the shape of the dose curve; as a rule, active = well fitted curve in the direction sought with a large enough effect; inconclusive = small, poorly fitted or top-dose-only effect, or another doubt; inactive = no such curve, though single readings can be large; an effect the other way counts as inactive or inconclusive.
# Tests used:
# [1] = qHTS for Inhibitors of Plasmodium falciparum (GB4) proliferation (AID 504315); also: nearly all actives have a fitted effect of over 50% in size
# In short: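 Parasite growth measured as SYBR Green DNA fluorescence (ex 485, em 535 nm) after overnight lysis following 72 h culture at 37 °C, 0.3% parasitemia, 2.5% hematocrit. Values normalized against DMSO and 0.29 uM artemisinin controls, with plate-stack correction.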
# [2] = S16 Schwann cell PMP22 intronic element firefly luciferase assay (AID 624032); also: nearly all actives have a fitted effect of over 30% in size
# In short: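 Rat S16 Schwann cells stably carrying a PMP22 intronic element-driven Fluc reporter were seeded overnight, then exposed to compounds for 24 h at 37 °C. Luminescence was normalized to PTC124 (positive control) and DMSO (0% activity).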
# CP335 = test: qHTS profiling for inhibitors of Plasmodium falciparum proliferation (AID 504749); also: nearly all actives have a fitted effect of over 60% in size; also: potency is read from the fitted curve at half-maximal effect; conditions: P. falciparum in erythrocytes, SYBR Green DNA, 72 h; series mostly up to 28.7 µM
# In short: (§1)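 Quantitative HTS: compounds pinned into medium, infected erythrocytes added (0.3% parasitemia, 2.5% hematocrit), 72 h culture at 37 C under 5% CO2. Saponin/Triton lysis with SYBR Green I, overnight RT, then fluorescence read.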
# DFO2036 = test: as above; conditions: P. falciparum in erythrocytes, SYBR Green DNA, 72 h; series mostly up to 28.7 µM
# In short: as §1
# DIV17 = test: as above; conditions: P. falciparum in erythrocytes, SYBR Green DNA, 72 h; series mostly up to 28.7 µM
# In short: as §1
# DIV30 = test: as above; conditions: P. falciparum in erythrocytes, SYBR Green DNA, 72 h; series mostly up to 28.7 µM
# In short: as §1
# PC26 = test: as above; conditions: P. falciparum in erythrocytes, SYBR Green DNA, 72 h; series mostly up to 28.7 µM
# In short: as §1
# W2 = test: as above; conditions: P. falciparum in erythrocytes, SYBR Green DNA, 72 h; series mostly up to 28.7 µM
# In short: as §1
# [3] = target: Ubiquitin carboxyl-terminal hydrolase 1 (Homo sapiens) (UniProt O94782); test: Inhibitors of USP1/UAF1: Pilot qHTS (AID 504865);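 also: rhodamine fluorescence freed from ubiquitin-rhodamine substrate followed over time; top concentration of the series differs between compounds; nearly all actives have a fitted effect of over 35% in size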
# Sequence of Ubiquitin carboxyl-terminal hydrolase 1 (Homo sapiens) (O94782 whole entry, looked up): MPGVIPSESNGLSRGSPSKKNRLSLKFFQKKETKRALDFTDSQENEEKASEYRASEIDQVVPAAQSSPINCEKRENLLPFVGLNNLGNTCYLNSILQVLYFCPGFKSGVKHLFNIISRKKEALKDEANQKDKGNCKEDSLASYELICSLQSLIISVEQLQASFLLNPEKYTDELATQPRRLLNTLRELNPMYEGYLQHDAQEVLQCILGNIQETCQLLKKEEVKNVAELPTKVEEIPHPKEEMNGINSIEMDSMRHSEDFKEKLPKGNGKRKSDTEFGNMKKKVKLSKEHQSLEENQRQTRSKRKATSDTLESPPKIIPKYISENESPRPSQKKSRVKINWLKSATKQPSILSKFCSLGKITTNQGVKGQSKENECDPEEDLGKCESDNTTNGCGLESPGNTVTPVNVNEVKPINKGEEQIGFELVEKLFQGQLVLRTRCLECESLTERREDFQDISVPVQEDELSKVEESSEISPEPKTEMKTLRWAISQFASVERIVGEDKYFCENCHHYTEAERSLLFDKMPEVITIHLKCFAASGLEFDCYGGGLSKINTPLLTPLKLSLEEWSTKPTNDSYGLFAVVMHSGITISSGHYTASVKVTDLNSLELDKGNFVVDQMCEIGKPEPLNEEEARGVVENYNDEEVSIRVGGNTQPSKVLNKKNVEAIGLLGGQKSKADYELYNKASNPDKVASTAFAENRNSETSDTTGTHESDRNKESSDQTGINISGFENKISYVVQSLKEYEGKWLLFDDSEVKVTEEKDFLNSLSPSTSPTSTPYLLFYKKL
# In short: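 Enzyme-free wells gave the negative control, while test wells held 1nM USP1/UAF1 preincubated with compound for 15 min at room temperature. Ub-Rho at 150nM final started the reaction, and fluorescence at 480/540 nm was recorded kinetically.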
# [4] = S16 Schwann cell PMP22 intronic element beta-lactamase assay (AID 624044; calls by dose curve; also: nearly all actives have a fitted effect of over 15% in size); conditions: S16 rat Schwann cells, PMP22 element beta-lactamase FRET, 24 h; ratio activity, negative = inhibition: at 38.3 µM (top of the series)
# In short: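 Beta-lactamase reporter under a PMP22 intronic regulatory element in stable S16 rat Schwann cells; 24 h compound exposure. 460 nm blue signal normalized between DMSO (0%) and potassium clavulanate, with 535 nm FRET tracking viability; curves classed by r2 and response.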
smiles,measurement,setting,value
C[C@H]1Cc2c(-c3ccccc3)nc3c(c2CO1)CN(C(=O)C1CCCCC1)CC3,Potency,[1],inactive
Cc1ccc(S(=O)(=O)N[C@@H]2COC(=O)[C@@H](C)COC(=O)CC=C[C@H]2C)cc1,Potency,[1],inactive
COC(=O)CCCC1=CC2=CC(=O)C(C)(OC(=O)c3cccs3)C(=O)C2=CN1Cc1ccc2c(c1)OCO2 (stereo not drawn),Potency,[1],inactive
CCCCC1=CC2=CC(=O)C(C)(OC(=O)CC)C(=O)C2=CN1CCN1CCOCC1 (stereo not drawn),Potency,[1],inactive
Fc1ccccc1-c1nc(-c2ccccc2)oc1NC1CCCCC1,Potency,[1],inactive
COc1ccc(C2=CC3=C(Br)C(=O)C(C)(OC(=O)c4ccco4)C(=O)C3=CO2)cc1 (stereo not drawn),Potency,[1],inactive
C=CCOC(=O)N[C@H](C(C(=O)OC)=C(C)NCc1ccccc1)c1cccc(F)c1,Potency,[1],inactive
CCCCC1=CC2=CC(=O)C(C)(OC(=O)CC)C(=O)C2=CN1CCCOC(C)C (stereo not drawn),Potency,[1],inactive
COc1ccc(C2=CC3=C(Br)C(=O)C(C)(OC(=O)c4cnc5ccccc5n4)C(=O)C3=CO2)cc1 (stereo not drawn),Potency,[1],inactive
COC(=O)CCC(=O)OC1(C)C(=O)C2=CN(CCc3ccccn3)C(c3ccc(OC)cc3)=CC2=C(Br)C1=O (stereo not drawn),Potency,[1],inactive
COC/C=C/C1=CC2=CC(=O)C(C)(OC(=O)c3cnc4ccccc4n3)C(=O)C2=CN1CC(C)C (stereo not drawn),Potency,[1],inactive
CCOC(=O)CN1C(=O)NC(c2cccc(C(F)(F)F)c2)C(C(C)=O)=C1C (stereo not drawn),Potency,[1],inactive
C=CC1=C2C=C(C3CC3)N(CCCN(CC)CC)C=C2C(=O)C(C)(OC(=O)c2ccco2)C1=O (stereo not drawn),Potency,[1],inactive
COC(=O)[C@H](Cc1ccccc1)NC(=O)O[C@@H]1C(=O)c2cc(OC)ccc2O[C@H]1c1cccc(OC)c1,Potency,[1],inactive
COC/C=C/C1=CC2=CC(=O)C(C)(OC(=O)c3cnc4ccccc4n3)C(=O)C2=CN1Cc1ccccc1 (stereo not drawn),Potency,[1],inactive
CC(C)OCCCN1C=C2C(=O)C(C)(OC(=O)CCc3ccccc3)C(=O)C=C2C=C1c1ccc(C#N)cc1 (stereo not drawn),Potency,[1],inactive
CC[C@@H](C)CN1C(=O)N[C@@H](CCc2ccccc2)C(C(C)=O)=C1C,Potency,[1],inactive
COC/C=C/C1=CC2=CC(=O)C(C)(OC(=O)c3cnc4ccccc4n3)C(=O)C2=CN1CCc1c[nH]c2ccccc12 (stereo not drawn),Potency,[1],inactive
COc1ccc(-c2nc3c(c4c2C[C@H](c2ccccc2)OC4)CN(S(=O)(=O)c2ccc4c(c2)OCCN4C)CC3)c(C)c1,Potency,[1],inactive
CCN1C(=O)N[C@@H](c2ccc(Br)cc2)C(C(C)=O)=C1C,Potency,[1],inactive
COC(=O)CCC(=O)OC1(C)C(=O)C=C2C=C(C3CC3)N(CCCCO)C=C2C1=O (stereo not drawn),Potency,[1],inactive
CCCCC1=CC2=C(c3ccco3)C(=O)C(C)(OC(=O)c3ccc(OC)cc3)C(=O)C2=CN1C1CC1 (stereo not drawn),Potency,[1],inactive
CCCCc1nc2c(c3c1C[C@H](C)OC3)CN(C(=O)Nc1ccc(OC)cc1)CC2,Potency,[1],inactive
COCCN1C=C2C(=O)C(C)(OC(=O)CCC(=O)OC)C(=O)C(Br)=C2C=C1c1ccc(OC)cc1 (stereo not drawn),Potency,[1],inactive
COC(=O)CCC(=O)OC1(C)C(=O)C=C2C=C(C3CC3)N(CC(C)C)C=C2C1=O (stereo not drawn),Potency,[1],inactive
CC1(OC(=O)CCc2ccccc2)C(=O)C=C2C=C(c3ccc(C#N)cc3)N(Cc3ccccc3)C=C2C1=O (stereo not drawn),Potency,[1],inactive
COC(=O)[C@@H]1[C@H](CCc2ccccc2)NC(=O)N(Cc2ccccc2)[C@@H]1C,Potency,[1],inactive
COC/C=C/C1=CC2=CC(=O)C(C)(OC(=O)c3cnc4ccccc4n3)C(=O)C2=CN1c1ccc(CO)cc1 (stereo not drawn),Potency,[1],inactive
OCCOC[C@H]1O[C@H](OCCO)[C@H](OCCO)[C@@H](OCCO)[C@@H]1OCCO (tested in a mixture with another compound),Potency,[2],inactive
same,Potency,CP335,inactive
same,Potency,DFO2036,inactive
same,Potency,DIV17,inactive
same,Potency,DIV30,inactive
same,Potency,PC26,inactive
same,Potency,W2,inactive
C#C[C@@]1(O)CC[C@@H]2[C@H]3CCC4=C/C(=N\O)CC[C@H]4[C@@H]3CC[C@]21CC,Potency,[3],inactive
same,Potency,[4],inactive
same,Potency,CP335,inactive
same,Potency,DFO2036,inactive
same,Potency,DIV17,inactive
same,Potency,DIV30,inactive
same,Potency,PC26,inactive
COc1cc2c(cc1O)CCN[C@@]21CS[C@H]2c3c(OC(C)=O)c(C)c4c(c3C(COC1=O)N1C2C2c3c(cc(C)c(OC)c3O)CC([C@@H]1O)N2C)OCO4 (stereo partly drawn),Potency,[2],inactive
same,Potency,CP335,0.4 nM (active)
same,Potency,DIV30,1.5 nM (active)
same,Potency,PC26,1.3 nM (active)
same,Potency,W2,0.4 nM (active)
Nc1ncn(C2C[C@H](O)[C@@H](CO)O2)c(=O)n1 (stereo partly drawn),Potency,[3],inactive
same,Potency,CP335,inactive
same,Potency,DFO2036,inactive
same,Potency,DIV17,inactive
same,Potency,DIV30,inactive
same,Potency,PC26,inactive
same,Potency,W2,inactive
C=C[C@H]1CN2CCC1C[C@H]2[C@H](O)c1ccnc2ccc(OC)cc12 (stereo partly drawn),Potency,[2],inactive
same,"ratio activity, negative = inhibition",[4],-10.4% (active)
same,Potency,CP335,849 nM (active)
same,Potency,DIV17,757 nM (active)
same,Potency,DIV30,953 nM (active)
same,Potency,PC26,601 nM (active)
same,Potency,W2,338 nM (active)
CCN(CC)C(=O)[C@@]1(c2ccccc2)C[C@@H]1CN,Potency,[2],inactive
same,Potency,[4],inactive
same,Potency,CP335,inactive
same,Potency,DIV30,inactive
CC1=C[C@@H](O)CC(C)(C)[C@@H]1/C=C/C(C)=C/C=C/C(C)=C/C=C/C=C(C)/C=C/C=C(C)/C=C/C1=C(C)C[C@H](O)CC1(C)C,Potency,[4],inactive
same,Potency,W2,6750 nM (active)
CO/N=C(/C(=O)N[C@@H]1C(=O)N2C(C(=O)O)=C(CSc3nc(C)c(CC(=O)O)s3)CS[C@H]12)c1csc(N)n1,Potency,[3],inactive
same,Potency,[2],inactive
same,Potency,[4],inactive
same,Potency,CP335,inactive
same,Potency,DFO2036,inactive
same,Potency,DIV17,inactive
same,Potency,DIV30,inactive
same,Potency,PC26,inactive
same,Potency,W2,inactive
CC1=C(C/C=C(\C)CCCC(C)CCCC(C)CCCC(C)C)C(=O)c2ccccc2C1=O (stereo not drawn),Potency,[4],inactive
same,Potency,CP335,12000 nM (active)
same,Potency,DFO2036,inactive
same,Potency,DIV17,inactive
same,Potency,DIV30,inactive
same,Potency,PC26,inactive
same,Potency,W2,4780 nM (active)
